Laboratory results from PubChem BioAssay AID1159580 (chemical genetic matrix, 2015).
Values joined by “and” are separate entries in the source; they are usually repeats but may differ in a detail not shown here. Equal values may be shown once. Among all 5,500 compounds or so, about 2,000 (36%) were called active. Not shown: some 18% with an inconclusive outcome. No stated cut-off is given here; in the data, active means normalized growth mostly below about 0.91 (no sharp cut-off); inconclusive means no clear call, values can overlap the other calls; inactive means mostly above about 0.92. The list shows a part of the results.

Experiment: chemical genetic growth profiling, strain panel (AID 1159580);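 further: tested at 20 µM; growth read once vehicle control cultures reached saturation at 30 °C; 1 = growth at the plate median or of vehicle wells; lower values mean less growth of the strain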
Conditions: S. cerevisiae deletion strains, growth OD

Measured: normalized growth

COc1cc(OC)c2c(c1)O[C@H](c1ccc(OC)c(OC)c1)[C@@H](O)C2
inactive: locus YAL021C, strain ccr4, active compounds read low 1.01 | locus YAL026C, strain drs2, active compounds read low 0.961 | locus YAL030W, strain snc1, active compounds read low 0.998 | locus YBL061C, strain skt5, active compounds read low 0.989 | locus YBR009C, strain hhf1, active compounds read low 1 | locus YBR021W, strain FUR4, active compounds read low 1.06 | locus YBR023C, strain chs3, active compounds read low 1 | locus YBR171W, strain sec66, active compounds read low 0.971 | locus YBR229C, strain ROT2, active compounds read low 1.01 | locus YBR231C, strain swc5, active compounds read low 0.981 | locus YBR279W, strain paf1, active compounds read low 1 | locus YCL011C, strain gbp2, active compounds read low 0.986 | locus YCL016C, strain dcc1, active compounds read low 1.02 | locus YCL029C, strain bik1, active compounds read low 1.02 | locus YCL061C, strain MRC1, active compounds read low 0.996 | locus YCL069W, strain vba3, active compounds read low 0.968 | locus YCR088W, strain abp1, active compounds read low 0.984 | locus YDL005C, strain med2, active compounds read low 0.985 | locus YDL035C, strain GPR1, active compounds read low 1.04 | locus YDL040C, strain nat1, active compounds read low 0.992 | locus YDL074C, strain BRE1, active compounds read low 1.11 | locus YDL101C, strain DUN1, active compounds read low 1.02 | locus YDL134C, strain PPH21, active compounds read low 1.09 | locus YDL185W, strain tfp1, active compounds read low 1.03 | locus YDL192W, strain arf1, active compounds read low 1 | locus YDR001C, strain nth1, active compounds read low 0.989 | locus YDR069C, strain doa4, active compounds read low 0.976 | locus YDR101C, strain arx1, active compounds read low 0.99 | locus YDR137W, strain rgp1, active compounds read low 0.949 | locus YDR159W, strain sac3, active compounds read low 0.95 | locus YDR162C, strain NBP2, active compounds read low 1.03 | locus YDR195W, strain ref2 0.976 | locus YDR297W, strain sur2, active compounds read low 0.988 | locus YDR318W, strain mcm21, active compounds read low 1.01 | locus YDR334W, strain swr1, active compounds read low 0.977 | locus YDR335W, strain msn5, active compounds read low 0.983 | locus YDR388W, active compounds read low 1.03 | locus YDR392W, strain spt3, active compounds read low 0.909 | locus YDR502C, strain sam2, active compounds read low 1.02 | locus YEL003W, strain gim4, active compounds read low 0.984 | locus YEL037C, strain rad23, active compounds read low 0.985 | locus YEL061C, strain CIN8 (second series), active compounds read low 0.976 | locus YER015W, strain faa2, active compounds read low 1.01 | locus YER016W, strain bim1, active compounds read low 0.992 | locus YER110C, active compounds read low 0.998 | locus YER111C, strain swi4, active compounds read low 0.994 | locus YER155C, strain BEM2 (second series), active compounds read low 0.947 | locus YER155C, strain BEM2, active compounds read low 1.01 | locus YER167W, strain BCK2, active compounds read low 1.01 | locus YFR010W, strain ubp6, active compounds read low 0.956 | locus YGL078C, strain dbp3, active compounds read low 1.02 | locus YGL086W, strain mad1, active compounds read low 1 | locus YGL167C, strain pmr1, active compounds read low 1 | locus YGL173C, strain kem1, active compounds read low 0.983 | locus YGL227W, strain vid30, active compounds read low 0.982 | locus YGL240W, strain doc1, active compounds read low 1 | locus YGL248W, strain PDE1, active compounds read low 1.05 | locus YGL253W, strain hxk2, active compounds read low 0.939 | locus YGR135W, strain pre9, active compounds read low 1.05 | locus YGR252W, strain gcn5, active compounds read low 1.08 | locus YHR013C, strain ard1, active compounds read low 1.01 | locus YHR027C, strain rpn1, active compounds read low 0.983 | locus YHR030C, strain SLT2, active compounds read low 0.996 | locus YHR079C, strain IRE1 (second series), active compounds read low 1.02 | locus YHR079C, strain IRE1, active compounds read low 0.992 | locus YHR094C, strain hxt1, active compounds read low 1.04 | locus YHR129C, strain ARP1, active compounds read low 1.02 | locus YHR142W, strain chs7, active compounds read low 0.993 | locus YHR200W, strain rpn10, active compounds read low 1.02 | locus YIL066C, strain RNR3, active compounds read low 1.03 | locus YIL073C, strain SPO22, active compounds read low 1.09 | locus YIL125W, strain kgd1, active compounds read low 0.99 | locus YIR030C, strain dcg1, active compounds read low 1.01 | locus YJL092W, strain hpr5, active compounds read low 0.985 | locus YJL095W, strain BCK1 (second series), active compounds read low 0.971 | locus YJL095W, strain BCK1, active compounds read low 1.1 and 0.993 | locus YJL115W, strain asf1, active compounds read low 0.994 | locus YJL129C, strain trk1, active compounds read low 0.965 | locus YJL134W, strain LCB3, active compounds read low 1.01 | locus YJL154C, strain vps35, active compounds read low 0.983 | locus YJL164C, strain tpk1, active compounds read low 1.02 | locus YJL166W, strain qcr8, active compounds read low 0.984 | locus YJL168C, strain set2, active compounds read low 1.01 | locus YJL187C, strain SWE1 (second series), active compounds read low 1.03 | locus YJL187C, strain SWE1, active compounds read low 0.988 | locus YJR043C, strain POL32, active compounds read low 1.04 | locus YJR066W, strain TOR1, active compounds read low 0.941 | locus YKL009W, strain mrt4, active compounds read low 1.05 | locus YKL068W, active compounds read low 1.01 | locus YKL085W, strain MDH1 (second series), active compounds read low 1.02 | locus YKL085W, strain MDH1, active compounds read low 1.02 | locus YKL160W, strain elf1, active compounds read low 1.02 | locus YKL190W, strain CNB1, active compounds read low 1.01 | locus YKR001C, strain vps1, active compounds read low 1.04 | locus YKR026C, strain gcn3, active compounds read low 0.975 | locus YKR091W, strain srl3, active compounds read low 0.996 | locus YLL001W, strain dnm1, active compounds read low 0.972 | locus YLL026W, active compounds read low 0.996 | locus YLL041C, strain sdh2, active compounds read low 0.993 | locus YLR027C, strain aat2, active compounds read low 0.994 | locus YLR039C, strain RIC1, active compounds read low 1.15 | locus YLR058C, strain SHM2, active compounds read low 1.02 | locus YLR102C, strain apc9, active compounds read low 1.01 | locus YLR113W, strain HOG1, active compounds read low 0.971 | locus YLR221C, strain rsa3, active compounds read low 0.953 | locus YLR258W, strain gsy2, active compounds read low 0.99 | locus YLR262C, strain YPT6 (second series), active compounds read low 0.956 | locus YLR268W, strain sec22, active compounds read low 1.02 | locus YLR320W, strain mms22, active compounds read low 0.979 | locus YLR330W, strain CHS5, active compounds read low 1.03 | locus YLR342W, strain FKS1, active compounds read low 0.997 | locus YLR357W, strain rsc2, active compounds read low 0.989 | locus YLR370C, strain arc18, active compounds read low 0.97 | locus YLR371W, strain rom2, active compounds read low 1.05 | locus YLR384C, strain iki3, active compounds read low 1.01 | locus YLR418C, strain cdc73, active compounds read low 1.09 | locus YML016C, strain PPZ1, active compounds read low 1.01 | locus YML032C, strain rad52, active compounds read low 1.01 | locus YML120C, strain ndi1, active compounds read low 1.01 | locus YML124C, strain tub3, active compounds read low 1 | locus YMR058W, strain fet3, active compounds read low 0.981 | locus YMR078C, strain ctf18, active compounds read low 1.03 | locus YMR125W, strain sto1, active compounds read low 0.982 | locus YMR129W, active compounds read low 0.999 | locus YMR205C, strain PFK2, active compounds read low 1.03 | locus YMR223W, strain ubp8, active compounds read low 1.01 | locus YMR231W, strain pep5, active compounds read low 0.973 | locus YMR263W, strain SAP30, active compounds read low 1.01 | locus YMR307W, strain GAS1, active compounds read low 1.22 | locus YNL067W, strain RPL9B, active compounds read low 1.02 | locus YNL071W, strain lat1, active compounds read low 0.989 | locus YNL153C, strain GIM3, active compounds read low 1.03 | locus YNL183C, strain NPR1, active compounds read low 0.931 | locus YNL209W, strain ssb2, active compounds read low 1.01 | locus YNL233W, strain BNI4, active compounds read low 1.07 | locus YNL248C, strain rpa49, active compounds read low 0.968 | locus YNL250W, strain rad50, active compounds read low 1.03 | locus YNL271C, strain bni1, active compounds read low 1.01 | locus YNL298W, strain CLA4, active compounds read low 1.03 | locus YNL307C, strain MCK1, active compounds read low 1.03 | locus YNL322C, strain KRE1 (second series), active compounds read low 1.01 | locus YNR049C, strain mso1, active compounds read low 0.988 | locus YNR052C, strain pop2, active compounds read low 1.04 | locus YOL006C, strain TOP1, active compounds read low 1.3 | locus YOL012C, strain htz1 1.07 | locus YOL147C, strain pex11, active compounds read low 1.01 | locus YOR001W, strain rrp6, active compounds read low 0.925 | locus YOR061W, strain CKA2, active compounds read low 1.02 | locus YOR069W, strain VPS5, active compounds read low 1.01 | locus YOR070C, strain gyp1, active compounds read low 1.01 | locus YOR080W, strain dia2, active compounds read low 0.971 | locus YOR083W, strain WHI5, active compounds read low 1.03 | locus YOR106W, strain vam3, active compounds read low 1.03 | locus YOR136W, strain idh2, active compounds read low 1.01 | locus YOR144C, strain elg1, active compounds read low 1 | locus YOR184W, strain ser1, active compounds read low 1 | locus YOR231W, strain MKK1, active compounds read low 1 | locus YOR265W, strain rbl2, active compounds read low 0.988 | locus YOR270C, strain vph1, active compounds read low 0.969 | locus YOR290C, strain snf2, active compounds read low 0.994 | locus YOR316C, strain cot1, active compounds read low 1.03 | locus YPL051W, strain arl3, active compounds read low 0.985 | locus YPL078C, strain atp4, active compounds read low 1.03 | locus YPL106C, strain sse1, active compounds read low 1.05 | locus YPL240C, strain hsp82, active compounds read low 0.992 | locus YPL256C, strain CLN2, active compounds read low 0.958 | locus YPR119W, strain clb2, active compounds read low 0.999 | locus YPR141C, strain kar3, active compounds read low 1.01 | locus YPR163C, strain tif3, active compounds read low 1.01 | locus YPR167C, strain met16, active compounds read low 1.03 | strain wtn01, active compounds read low 0.997
